Molecules are shown by their SMILES. This is part of a sample that, as a whole, favours compounds with a hit. Of some 83,000 tested, about 20% had one in any assay.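 Assay: single dose, 48 h. Readout: percent growth (0 = no net growth; negative = cell death). Active: <10.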 Activity calls are given as the source filed them.

This experiment concerns IGROV1 ovarian. The experiment is described as follows: NCI-60 one-dose screen, 48 h (100 = growth as untreated, 0 = no growth, -100 = all killed). The settings on record: 10 µM unless noted.
Consider `Nc1cc(C(=O)N/N=C\c2ccc(OC(F)F)c(OC3CCCC3)c2)nn1CC(O)c1ccccc1` (stereo not given), for which the growth is 108% (inactive).
As to `Clc1ccc2[nH]cc(-c3nn4cc(-c5ccncc5)nc4s3)c2c1`, the growth was 44.6% (inactive).
As to `CN1CC[C@@H]2[C@@]3(C)CC[C@H](O)C(C)(C)[C@@H]3CC[C@@]2(C)[C@]2(C)CC[C@@]3(CO)CCC(C)(C)C[C@@H]3C12` (stereo not given in full), the growth was 94.8% (inactive).
As for `Brc1cc(-c2cc(-c3ccc4c(c3)OCCO4)[nH]n2)cs1`, the growth is 50.8% (inactive).
Under `NS(=O)(=O)c1ccc(Nc2nc(Nc3ccccc3)nc(N3N=C(c4ccc(Cl)cc4)CC3c3ccc(Cl)cc3)n2)cc1` (stereo not given) stands 34.3% (inactive).
As to `O=C(N/N=C\c1ccc([N+](=O)[O-])cc1)c1ccc2nc(-c3ccc(Br)cc3)[nH]c2c1`, the growth was 18% (inactive).
On to `O=C(/C=C/c1cccc(C(F)(F)F)c1)Nc1cccc(C(F)(F)F)c1`, for which the growth was 53% (inactive).
`Brc1cccc(-c2cc(-c3ccc4c(c3)OC=CO4)[nH]n2)c1`: the growth is 41.3% (inactive).
Regarding `CCc1cc2c(cc1Cl)nc1c(=O)[nH]c(=O)nc-1n2CCOCC(C)C`, the growth is 58.6% (inactive).
Consider `CCCCSC1=C(Cl)CN(c2ccccc2)C1=O`, for which the growth is 106% (inactive).
As for `Brc1ccc(-c2cc(-c3ccc4c(c3)OC=CO4)n[nH]2)s1`, the growth was 81% (inactive).
For `O=c1c2cc(-c3ccc(F)cc3F)ccc2n(Nc2ccccc2)c(=O)n1-c1cccc(C(F)(F)F)c1`, the growth is 17.4% (inactive).
Take `CN1CCN(CCCCCC(=O)Nc2nc(-c3cccc(NS(=O)(=O)c4cccc5c(N(C)C)cccc45)c3)cs2)CC1`: the growth was 87.8% (inactive).
`CCCCc1nc2c(N)nc3ccccc3c2n1Cc1cccc(CN)c1`: the growth is 62.8% (inactive).
For `CCCCCCCCCCCC(=O)NC(C)(C)C(=O)N1CCCC1C(=O)NC(C)(C)C(=O)NC(C)(C)C(=O)N1CCCC1C(=O)NC(C)(C)C(=O)NC(C)(C)C(=O)N1CCCC1C(=O)NC(C)C(=O)NCCC(=O)NC(C)C(=O)NC(C)(C)C(=O)NC(C)(C)C(=O)NC(C)(C)C(=O)NCCC(=O)NC(C)(C)C(=O)NC(C)(C)C(=O)NC(C)(C)C(=O)NC(C)C(=O)NCCC(=O)O` (stereo not given), the growth was -93.8% (active).
Turning to `NS(=O)(=O)c1ccc(Nc2nc(N/N=C/c3ccc4c(c3)OCO4)nc(Nc3ccccc3)n2)cc1`, the growth is 36.6% (inactive).
On to `O=[N+]([O-])c1ccc(NC(=S)NNC(=S)Nc2ccc(Br)cc2)cc1`, for which the growth was 71.7% (inactive).
Turning to `Cc1cc(=O)[nH]c(O)c1C#N`, the growth is 103% (inactive).
The figure for `Cc1ccc(OCc2occc2C(=O)N2CCOCC2)cc1` is 104% (inactive); for `O=C1C(SCc2ccccc2)=C(Cl)CN1c1ccccc1` it is 103% (inactive); for `COc1ccc(C2C(C#N)=C(/N=C/c3ccc(Cl)cc3)Oc3c2sc2c(C)cccc32)cc1` (stereo not given) it is 23.6% (inactive).
On to `CN(C)CCNc1ccc2ncc(C#Cc3cncc(C(=O)Nc4ccc(CN5CCN(C)CC5)c(C(F)(F)F)c4)c3)n2n1`, for which the growth was 0.103% (active).
On to `CN1CCC[C@]2(C)[C@H]3CC[C@@H]4[C@@H]5[C@H]6OC[C@@]5(CCC6(C)C)CC[C@@]4(C)[C@]3(C)CC[C@H]2C1(C)C`, for which the growth is 77.8% (inactive).
In the case of `COc1ccccc1/C=C/C(=O)c1nnn(-c2ccc(F)cc2)c1C`, the growth was 45.6% (inactive).
In the case of `CC(C)[C@H]1c2[nH]c3ccccc3c2C[C@H]2C(=O)N(CCCCCCC(=O)NO)CC(=O)N12`, the growth is 92.9% (inactive).
For `COC(=O)CCCNCCCn1ccc2cc(NCc3cccc(-c4ccccc4)c3C)ccc21`, the growth was 67.1% (inactive).
Take `C=C(C=O)[C@@H]1CC[C@]2(C(=O)O)CC[C@]3(C)C(CC[C@@H]4[C@@](C)(CCC#N)[C@H](C(=C)C=O)CC[C@]43C)[C@@H]12` (stereo not given in full): the growth was 14.6% (inactive).
`CC1(C)CC[C@]23CC[C@]4(C)[C@H](CC[C@@H]5[C@@]6(C)CC[C@H](NCO)C(C)(C)[C@@H]6CC[C@]54C)[C@H]2[C@H]1OC3`: the growth was 64.8% (inactive).
Under `O=C1/C(=C/C=C/c2ccco2)SC(=S)N1Cc1ccccc1` stands 92.9% (inactive); under `COc1ccc(/C=N/NC(=O)c2c(N)nn(C)c2Nc2ccccc2)cc1Oc1ccccc1`, 93.5% (inactive); under `Cc1[nH]c(C(=O)Nc2ccc(S(=O)(=O)N3CCCCC3)cc2OCCOCCOCCOCCOCCOCCOCCOCCOCCOc2cc(S(=O)(=O)N3CCCCC3)ccc2NC(=O)c2[nH]c(C)c3c2CCCCC3=O)c2c1C(=O)CCCC2`, 6.25% (active).
Regarding `COc1ccc(C(=NNS(=O)(=O)c2ccc(C)cc2)c2ccccc2)cc1OC`, the growth was 90.8% (inactive).
Consider `CNC(=O)c1cc(Oc2ccc3c(c2)sc2nc(-c4ccc(N(C)C)cc4)cn23)ccn1`, for which the growth was 21.5% (inactive).
The figure for `CN1CCN(Cc2ccc(/C=N/Nc3ccnc4cc(Cl)ccc34)cc2)CC1` is 69.2% (inactive); for `O=C1Nc2ccccc2/C1=N\c1nnc(-c2ccccc2)o1` it is 72.1% (inactive).
On to `COc1ccc2c(c1)C=CC1(O2)Oc2ccc(OC)cc2C=C1C` (stereo not given), for which the growth is 24.5% (inactive).
For `Cn1cc(-c2nn3cc(-c4ccncc4)nc3s2)c2cc(Br)ccc21`, the growth was 33.4% (inactive).
Consider `C#Cc1nc(/C=C/CCCCCCC(=O)NO)cs1`, for which the growth is -80.3% (active).
Under `CC[C@]12CC(C(=O)OC)=C3Nc4ccccc4[C@@]34CCN(C14)[C@@H]1c3cc4c(cc3O[C@@H]1[C@H]2O)NC1=C(C(=O)OC)C[C@@]2(CC)C3N(CC[C@@]143)C[C@H]1O[C@H]12` (stereo not given in full) stands 15.9% (inactive); under `O=C(CCCCCCN1CC(=O)N2[C@@H](C3CC3)c3[nH]c4ccccc4c3C[C@H]2C1=O)NO`, 89.2% (inactive).
